The full ranking holds about 35,000 sequences; the median of “fluorescence intensity (a.u.)” is about 10,000, and the highest 2% start at about 52,000. The full list was thinned out, with the highest values kept by preference.
Target: T1, OsWOX13 (Oryza sativa, UniProt Q5QMM3 1-267)
T1 sequence: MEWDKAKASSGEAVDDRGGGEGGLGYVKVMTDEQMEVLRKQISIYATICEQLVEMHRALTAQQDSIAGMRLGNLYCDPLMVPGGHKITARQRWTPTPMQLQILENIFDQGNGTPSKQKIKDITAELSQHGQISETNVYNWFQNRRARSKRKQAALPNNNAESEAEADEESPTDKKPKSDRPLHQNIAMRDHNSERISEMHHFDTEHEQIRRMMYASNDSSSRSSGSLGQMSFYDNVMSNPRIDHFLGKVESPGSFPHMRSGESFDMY
Assay: protein-binding microarray (RPBM); PBS, 2% BSA, 51.3 ng/ul salmon testes DNA, 50 uM zinc acetate, 200 nM TF, 25 C, 1 h; high values mean tight binding
Conditions: protein: recombinant; tags: N-terminal polyhistidine and DsRed monomer fusion (pET32a); label: CyDye5-dUTP incorporated in the synthesized complementary strand; 3' TTTTT single-stranded linker to array surface; dsDNA, one strand shown
In short: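 The binding signal is fluorescence intensity per array feature (arbitrary units). Readings came from an Axon 4000B scanner after a washed, 2% BSA-blocked, double-stranded custom Agilent array had been incubated for 1 h at 25 °C with 200 nM protein and 50 µM zinc acetate. The protein was a Ni–NTA-purified transcription factor fused N-terminally to polyhistidine and DsRed, expressed in E. coli BL21-CodonPlus.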

Sequence	binding signal
AGTTTTACAATAAATTTACTGTTATAAATATACATTTAACCGGAGTCACCTAGTGCAG	6140 fluorescence intensity (a.u.)
TCATCTAATTAATTGGCAAGGTGATATGCGTCCCTGAAAACGGAGTCACCTAGTGCAG	39500 fluorescence intensity (a.u.)
TCATGTCATAAATTAAATTATTTGAAATTATTTGGTACAGCGGAGTCACCTAGTGCAG	13900 fluorescence intensity (a.u.)
GATGTGATTGAAAGTTTGTGTGTGTATGACAGTTTGATGTCGGAGTCACCTAGTGCAG	61700 fluorescence intensity (a.u.)
TGTCGTCAAAATTTGATGGAATTCACACGAATTTAGCAACCGGAGTCACCTAGTGCAG	5150 fluorescence intensity (a.u.)
ATGTTCTTAGATTGATTAAGATTGTCAATTGATTACTCCACGGAGTCACCTAGTGCAG	60500 fluorescence intensity (a.u.)
ACACTAACAAATCAATTTTCTCTACCCACCACTCCTGAATCGGAGTCACCTAGTGCAG	8890 fluorescence intensity (a.u.)
CCTAATTACTCCATGATTTGATAATATGACGCTACAGTAACGGAGTCACCTAGTGCAG	25000 fluorescence intensity (a.u.)
GGTGACAGTTTGGTTAGTGACAAATAGTTACATTCTCGTTCGGAGTCACCTAGTGCAG	5070 fluorescence intensity (a.u.)
ATAACTAATATAATCGAACCTGCCTCACTTAATATGTGGCCGGAGTCACCTAGTGCAG	4830 fluorescence intensity (a.u.)
ACTTAATTAACTTGGTTCTTCCTTTAATTTCTAGCTATATCGGAGTCACCTAGTGCAG	50100 fluorescence intensity (a.u.)
CCTGACATCTCTCAATCGGACGGTGGATACCACCTCACCGCGGAGTCACCTAGTGCAG	3620 fluorescence intensity (a.u.)
TTGATTAAATACAAAATTAATAGTCAAAGTTTTAAAAGTTCGGAGTCACCTAGTGCAG	18200 fluorescence intensity (a.u.)
CTAATGAGCCTAATTAATCCATGATTAGCCTATGTGATGCCGGAGTCACCTAGTGCAG	43000 fluorescence intensity (a.u.)
GAAATTAATTTTAATAGTGTTTTCATATTATTTCCATGCGCGGAGTCACCTAGTGCAG	46500 fluorescence intensity (a.u.)
ATCACCGACTAATTAATTAATTAATTAATCATCCTTGATTCGGAGTCACCTAGTGCAG	38800 fluorescence intensity (a.u.)
TTTTACATGATTGGATGACAAAGCCTATTTCGTTTTGTTGCGGAGTCACCTAGTGCAG	53100 fluorescence intensity (a.u.)
TTAAATTGTTAATACCTCTGTATATCATCCGATCTACGTACGGAGTCACCTAGTGCAG	19600 fluorescence intensity (a.u.)
CACTAATTGATCAATTGCACAACAAATTGCTTGAATAACGCGGAGTCACCTAGTGCAG	59900 fluorescence intensity (a.u.)
AAGATTGAAGGCAACCAAACCAACAAGGATGGATGCTTCTCGGAGTCACCTAGTGCAG	16500 fluorescence intensity (a.u.)
AATCTCAAATTGAATCCATTTTATTTGATGACGATTTATTCGGAGTCACCTAGTGCAG	9810 fluorescence intensity (a.u.)
TAATTTTCTGAGTGATCAAATAATTGACCATAATTTTCCACGGAGTCACCTAGTGCAG	8420 fluorescence intensity (a.u.)

Sequence	binding signal
AGCAAAATTAACACCGCAATTTGAGCCGGTTACTTCTTTCCGGAGTCACCTAGTGCAG	4830 fluorescence intensity (a.u.)
ACGTTGATTAGTTAGTACTAACCTACTCCTACGTGTTAACCGGAGTCACCTAGTGCAG	30400 fluorescence intensity (a.u.)
CCTAATTAATCCGTCATTAGCAAATGTTTATTGTAGCACCCGGAGTCACCTAGTGCAG	41300 fluorescence intensity (a.u.)
TTGATTAATTTATTTATAGTTTTGTGAAAGTTTGCGCCGTCGGAGTCACCTAGTGCAG	57900 fluorescence intensity (a.u.)
CTAACTCAATGATTAAAATCTCGCCAGATCCCTCCTGCGTCGGAGTCACCTAGTGCAG	16700 fluorescence intensity (a.u.)
ATGGCTGGGTTGATTGATATGGAGTACAAACTAAGTGTAGCGGAGTCACCTAGTGCAG	25000 fluorescence intensity (a.u.)
GATTATGATTTGGAGAAAATTGCATCCATAAAACATTAATCGGAGTCACCTAGTGCAG	8000 fluorescence intensity (a.u.)
ATGCCATCCAATCAAGCCACGACGATCCACAGCCATAGTGCGGAGTCACCTAGTGCAG	11500 fluorescence intensity (a.u.)
GTTTTAATTGTTTTACTGATTTGCAAATGAGTCTGGGATGCGGAGTCACCTAGTGCAG	63500 fluorescence intensity (a.u.)
AATTGTTTGATTGAAATTAATGTACTCTTGAATGGATAAACGGAGTCACCTAGTGCAG	32600 fluorescence intensity (a.u.)
TTTAGGATTGAAGTAAACTGTAAACTATATGTCTGACCGCCGGAGTCACCTAGTGCAG	16600 fluorescence intensity (a.u.)
CCAAATGATATAATCATGGCACATGGAGTACTGCTTAAGACGGAGTCACCTAGTGCAG	9170 fluorescence intensity (a.u.)
CGGATCCCATTCAATCATTCATTCATGTCGGATTGATGCCCGGAGTCACCTAGTGCAG	11800 fluorescence intensity (a.u.)
GTTGCTAAATTTTAGTTATTACTGTGCAGTTGCCAAATTTCGGAGTCACCTAGTGCAG	4010 fluorescence intensity (a.u.)
AGCCCCTAAGCCAATCAATTAGCAGGCATCTTTACTCCTACGGAGTCACCTAGTGCAG	18500 fluorescence intensity (a.u.)
CATATAAATTGACAACTTCTACTTAAACCTGACATGTGGGCGGAGTCACCTAGTGCAG	54500 fluorescence intensity (a.u.)
GATGATTGATTGGGTTGGTTGGAACGTGCGATGGAATGATCGGAGTCACCTAGTGCAG	65400 fluorescence intensity (a.u.)
ACGTAATTATAATTTATTTTATTATGAGTTGTTTTATCACCGGAGTCACCTAGTGCAG	37000 fluorescence intensity (a.u.)
TTTGATTGTTTCCATTTGCAATTTCTAAATACGAACCTGCCGGAGTCACCTAGTGCAG	57500 fluorescence intensity (a.u.)
CCTCGCGCGCAGATAATTATCACAACTTATGGGGAGCTTGCGGAGTCACCTAGTGCAG	3290 fluorescence intensity (a.u.)
ATTAACTATAATTATCGGCTGCAATCTAATTCGAATGTAGCGGAGTCACCTAGTGCAG	30300 fluorescence intensity (a.u.)

From PMC7819943, “Rice protein-binding microarrays: a tool to detect cis-acting elements near promoter regions in rice”
